Test results: PubChem BioAssay
Calls of active or inactive are those of the source.

What was measured:
[1] = system: Plasmodium falciparum Sir2 (PF13_0152, Sir2A); experiment: Plasmodium falciparum Sir2A binding compounds – biochemical, small-molecule microarray, 635 nm fluorescence, primary screen (AID 1098); details: fluorescence 635 nm, higher = more signal;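 note: score merges spot fluorescence intensity with its signal-to-noise ratio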
[2] = probe aDKK1 binding to arrayed compounds – biochemical, biotinylated probe, 635/667 nm fluorescence, primary screen (AID 1099); details: small-molecule microarray, higher = more signal;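 note: score merges 667nm spot fluorescence with signal to noise across triplicate slides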
[3] = probe aCHRDL2 binding to arrayed compounds – biochemical, biotinylated probe, 635/667 nm fluorescence, primary screen (AID 1100); details: small-molecule microarray, higher = more signal
[4] = change in splice reporter luminescence, either direction, cell-based, HEK293, spliceosome inhibition project, primary screen (AID 1101); details: HEK293 splicing luciferase reporter, 24 h, higher = more signal, called active from +8 up or from −8 down;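 note: HEK293 cells carrying a splicing-competent luciferase reporter gene; test concentration not given here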
[5] = target: Fibroblast growth factor 10 (Homo sapiens) (UniProt O15520); experiment: compounds binding fibroblast growth factor 10 – biochemical, small-molecule microarray, 635 nm fluorescence, primary screen (AID 1102); details: FGF10 binding, fluorescence 635 nm, higher = more signal
Chain of Fibroblast growth factor 10 (Homo sapiens) (O15520 whole entry, looked up): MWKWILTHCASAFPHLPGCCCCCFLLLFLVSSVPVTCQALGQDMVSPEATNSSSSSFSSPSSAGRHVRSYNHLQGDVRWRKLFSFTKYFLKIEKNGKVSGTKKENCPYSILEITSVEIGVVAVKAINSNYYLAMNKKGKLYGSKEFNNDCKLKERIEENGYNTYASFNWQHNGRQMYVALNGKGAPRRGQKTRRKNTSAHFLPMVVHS

[6] = system: glycogen synthase kinase-3 (GSK3A per assay name; protocol says GSK3B); experiment: compounds binding glycogen synthase kinase-3 – biochemical, small-molecule microarray, 635 nm fluorescence, GSK3A, primary screen (AID 1103); details: fluorescence 635 nm, higher = more signal; note: the record names both GSK3A and GSK3B
[7] = target: Epidermal growth factor receptor (Homo sapiens) (UniProt P00533); experiment: compounds binding epidermal growth factor receptor – biochemical, small-molecule microarray, 635 nm fluorescence, primary screen (AID 1104); details: EGFR binding, higher = more signal;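 note: score merges 667 nm emission intensity with spot signal to noise over triplicate slides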
Chain of Epidermal growth factor receptor (Homo sapiens) (P00533 whole entry, looked up): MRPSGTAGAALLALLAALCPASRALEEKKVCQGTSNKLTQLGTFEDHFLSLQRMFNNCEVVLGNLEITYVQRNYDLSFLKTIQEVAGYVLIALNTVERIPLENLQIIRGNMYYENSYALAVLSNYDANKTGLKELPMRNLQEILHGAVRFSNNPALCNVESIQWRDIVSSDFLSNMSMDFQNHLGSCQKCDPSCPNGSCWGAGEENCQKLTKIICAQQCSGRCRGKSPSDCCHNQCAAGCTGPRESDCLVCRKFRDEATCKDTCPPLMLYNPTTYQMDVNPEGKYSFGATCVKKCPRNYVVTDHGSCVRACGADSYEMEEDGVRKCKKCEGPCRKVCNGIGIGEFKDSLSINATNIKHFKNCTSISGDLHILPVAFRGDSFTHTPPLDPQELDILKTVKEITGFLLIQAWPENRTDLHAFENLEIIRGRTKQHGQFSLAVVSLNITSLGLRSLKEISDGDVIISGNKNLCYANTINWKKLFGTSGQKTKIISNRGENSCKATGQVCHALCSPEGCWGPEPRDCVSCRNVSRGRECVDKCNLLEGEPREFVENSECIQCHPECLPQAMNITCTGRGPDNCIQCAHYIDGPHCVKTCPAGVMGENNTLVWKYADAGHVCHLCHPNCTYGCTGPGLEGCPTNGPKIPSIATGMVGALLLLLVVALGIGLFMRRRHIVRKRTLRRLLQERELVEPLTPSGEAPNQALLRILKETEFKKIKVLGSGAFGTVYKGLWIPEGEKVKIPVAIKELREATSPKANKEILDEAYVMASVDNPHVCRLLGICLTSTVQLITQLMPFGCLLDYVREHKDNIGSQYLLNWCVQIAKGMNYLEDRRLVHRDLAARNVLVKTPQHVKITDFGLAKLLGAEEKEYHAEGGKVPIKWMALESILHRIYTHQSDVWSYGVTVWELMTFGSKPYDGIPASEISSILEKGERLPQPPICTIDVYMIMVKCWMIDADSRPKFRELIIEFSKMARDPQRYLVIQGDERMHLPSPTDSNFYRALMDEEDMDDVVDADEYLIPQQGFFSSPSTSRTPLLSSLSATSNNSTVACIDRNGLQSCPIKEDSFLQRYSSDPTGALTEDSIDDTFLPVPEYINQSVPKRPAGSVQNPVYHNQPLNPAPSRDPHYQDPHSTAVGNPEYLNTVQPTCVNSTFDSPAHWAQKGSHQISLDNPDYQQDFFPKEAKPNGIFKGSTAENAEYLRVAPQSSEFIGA

[8] = target: Follistatin-related protein 3 (Homo sapiens) (UniProt O95633); experiment: compounds binding follistatin-related protein 3 – biochemical, small-molecule microarray, 635 nm fluorescence, primary screen (AID 1105); details: FSTL3 binding, higher = more signal;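 note: score merges emission near 667 nm and signal to noise per printed spot across three slides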
Chain of Follistatin-related protein 3 (Homo sapiens) (O95633 whole entry, looked up): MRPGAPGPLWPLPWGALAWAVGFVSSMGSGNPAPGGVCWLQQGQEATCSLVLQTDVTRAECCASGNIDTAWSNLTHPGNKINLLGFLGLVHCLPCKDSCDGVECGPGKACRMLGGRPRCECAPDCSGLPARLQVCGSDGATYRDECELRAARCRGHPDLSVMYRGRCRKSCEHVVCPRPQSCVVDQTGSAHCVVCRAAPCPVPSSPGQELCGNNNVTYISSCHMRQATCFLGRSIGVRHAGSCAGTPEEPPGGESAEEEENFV

[9] = target: Dickkopf-related protein 1 (Homo sapiens) (UniProt O94907); experiment: small molecules binding DKK1 protein – biochemical, small-molecule microarray, 635 nm fluorescence scan, primary screen (AID 1106); details: higher = more signal;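 note: score merges emission near 667 nm with signal to noise over three replicate slides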
Chain of Dickkopf-related protein 1 (Homo sapiens) (O94907 whole entry, looked up): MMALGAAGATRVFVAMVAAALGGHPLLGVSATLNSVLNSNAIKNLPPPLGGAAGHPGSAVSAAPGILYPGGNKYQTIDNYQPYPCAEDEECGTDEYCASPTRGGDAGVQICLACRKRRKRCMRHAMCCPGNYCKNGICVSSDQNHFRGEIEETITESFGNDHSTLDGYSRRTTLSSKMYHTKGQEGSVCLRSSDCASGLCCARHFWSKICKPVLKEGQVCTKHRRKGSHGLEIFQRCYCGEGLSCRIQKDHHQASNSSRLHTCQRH

[10] = system: Inhibin beta A chain (activin A); experiment: small molecules binding activin A – biochemical, small-molecule microarray, 635 nm fluorescence scan, primary screen (AID 1107); details: INHBA, higher = more signal;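 note: mouse activin A protein probed at 4.33 µg/mL on printed slides; score merges bound-protein fluorescence near 667 nm with spot signal-to-noise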
[11] = system: Human papillomavirus type 1a protein E7 (residues 44-93); experiment: small molecules binding HPV E7 44-93 – biochemical, small-molecule microarray, residues 44-93, 635 nm fluorescence, primary screen (AID 1108); details: fluorescence 635 nm, higher = more signal;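 note: E7 fragment applied at 1 µg/mL in TBST for 1 h at 4 C; score combines spot fluorescence with its signal to noise ratio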
[12] = hepatitis C replication reporter changes, two-sided – Huh7 cells, luciferase reporter, HCV replication inhibitor project, primary screen (AID 1109); details: Huh7 HCV replicon luciferase reporter, 48 h; higher = more signal;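 note: huh7 hepatoma cells harbouring a luciferase neomycin HCV replicon reporter; luciferase luminescence as measure of HCV replicon replication; test concentration not given here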
[13] = target: Left-right determination factor 2 (Homo sapiens) (UniProt O00292); experiment: small molecules binding LEFTY2 protein – biochemical, small-molecule microarray, 635 nm fluorescence scan, primary screen (AID 1110); details: higher = more signal
Chain of Left-right determination factor 2 (Homo sapiens) (O00292 whole entry, looked up): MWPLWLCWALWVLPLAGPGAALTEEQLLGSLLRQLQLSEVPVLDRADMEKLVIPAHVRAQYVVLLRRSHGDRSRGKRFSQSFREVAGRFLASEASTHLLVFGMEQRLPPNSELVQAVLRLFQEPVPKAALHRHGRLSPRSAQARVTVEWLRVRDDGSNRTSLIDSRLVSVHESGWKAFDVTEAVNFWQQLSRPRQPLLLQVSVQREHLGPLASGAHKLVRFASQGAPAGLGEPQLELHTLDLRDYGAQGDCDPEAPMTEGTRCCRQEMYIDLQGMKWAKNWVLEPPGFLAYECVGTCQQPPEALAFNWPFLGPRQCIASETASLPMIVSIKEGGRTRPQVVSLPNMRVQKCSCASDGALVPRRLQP

[14] = target: Calmodulin-1 (Homo sapiens) (UniProt P0DP23); experiment: small molecules binding calmodulin-1 with EGTA – biochemical, small-molecule microarray, Cy5-labelled CALM1, profiling panel (AID 1111); details: Cy5-CALM1 binding fluorescence, higher = more signal;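 note: labelled calmodulin applied in Tris saline Tween buffer holding calcium plus EGTA and DTT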
[15] = target: Calmodulin-1 (Homo sapiens) (UniProt P0DP23); experiment: small molecules binding Ca-loaded calmodulin-1 – biochemical, small-molecule microarray, Cy5-labelled CALM1, plus calcium, artefact control for SMM control-protein annotation, profiling panel (AID 1112); details: Cy5-CALM1 binding fluorescence, higher = more signal;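 note: score merges spot fluorescence with signal to noise from triplicate slides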
[16] = probe aWnt5a binding to arrayed compounds – biochemical, biotinylated probe, 635/667 nm fluorescence, primary screen (AID 1113); details: small-molecule microarray, higher = more signal;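 note: score merges 667 nm fluorescence intensity with signal-to-noise per printed feature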
[17] = probe aShh binding to arrayed compounds – biochemical, biotinylated probe, 635/667 nm fluorescence, primary screen (AID 1114); details: small-molecule microarray, higher = more signal;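 note: probe is biotin-labelled aShh protein from a stem cell growth factor screen; measures binding of labelled protein to compounds printed on the slide; score merges feature fluorescence at 667 nm with signal-to-noise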
[18] = probe aNog binding to arrayed compounds – biochemical, biotinylated probe, 635/667 nm fluorescence, primary screen (AID 1115); details: small-molecule microarray, higher = more signal;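 note: probe is biotinylated aNog protein used at 0.15 µg/mL for 1 h at 4 C; z-score combines 667 nm fluorescence of each spot with its signal to noise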
[19] = target: Torsin-1A-interacting protein 1 (Homo sapiens) (UniProt Q5JTV8); experiment: compound microarray binding of lysate hLAP1 – cell lysate, small-molecule microarray, COS7 lysate, 635/667 nm fluorescence, primary screen (AID 1116); details: 635 nm fluorescence, higher = more signal
Chain of Torsin-1A-interacting protein 1 (Homo sapiens) (Q5JTV8 whole entry, looked up): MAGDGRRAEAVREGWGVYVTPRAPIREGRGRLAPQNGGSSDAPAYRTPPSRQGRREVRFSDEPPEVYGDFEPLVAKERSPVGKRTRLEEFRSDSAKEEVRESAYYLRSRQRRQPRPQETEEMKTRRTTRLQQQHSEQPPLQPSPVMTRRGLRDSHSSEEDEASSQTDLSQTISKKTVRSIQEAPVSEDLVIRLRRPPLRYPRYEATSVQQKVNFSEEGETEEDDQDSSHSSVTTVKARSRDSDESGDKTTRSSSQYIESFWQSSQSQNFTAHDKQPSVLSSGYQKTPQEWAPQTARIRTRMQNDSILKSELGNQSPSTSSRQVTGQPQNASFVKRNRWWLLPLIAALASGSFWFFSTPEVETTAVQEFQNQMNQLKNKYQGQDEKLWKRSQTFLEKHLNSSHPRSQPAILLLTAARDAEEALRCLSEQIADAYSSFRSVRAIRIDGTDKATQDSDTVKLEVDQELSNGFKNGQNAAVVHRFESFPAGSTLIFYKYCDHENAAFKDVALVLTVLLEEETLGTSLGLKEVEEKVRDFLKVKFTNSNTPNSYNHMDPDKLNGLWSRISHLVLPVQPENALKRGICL

[20] = target: Alpha-bungarotoxin (Bungarus multicinctus) (UniProt P60615); experiment: compounds binding labelled alpha-BTX control protein – biochemical, small-molecule microarray, Alexa647 label, 635/667 nm fluorescence, artefact control for SMM control protein annotation, profiling panel (AID 1117); details: alpha-BTX-A647 binding fluorescence, higher = more signal
Chain of Alpha-bungarotoxin (Bungarus multicinctus) (P60615 whole entry, looked up): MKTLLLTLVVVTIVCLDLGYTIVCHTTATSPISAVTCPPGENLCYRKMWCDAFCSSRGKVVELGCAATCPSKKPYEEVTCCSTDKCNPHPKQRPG

| SMILES | composite z-score [1] | composite z-score [2] | composite z-score [3] | z-score [4] | composite z-score [5] | composite z-score [6] | composite z-score [7] | composite z-score [8] | composite z-score [9] | composite z-score [10] | composite z-score [11] | z-score [12] | composite z-score [13] | composite z-score [14] | composite z-score [15] | composite z-score [16] | composite z-score [17] | composite z-score [18] | composite z-score [19] | composite z-score [20] |
| --- | --- | --- | --- | --- | --- | --- | --- | --- | --- | --- | --- | --- | --- | --- | --- | --- | --- | --- | --- | --- |
| CCOC(=O)[C@H]1C/C=C/C[C@H](C(=O)OCC)C(=O)O[C@H]2[C@@H](OC)O[C@H](CO)[C@@H](OC(=O)c3c(OC)cccc3OC)[C@@H]2OC1=O | 0.615 | -0.0451 | 0.152 | 0.837 (inactive) | 0.803 | 0.62 | -0.13 | 1.16 | 0.764 | 0.837 | -0.908 | -3.32 | 0.204 | 0.34 | 0.208 | -0.126 | 0.244 | 0.65 | 0.11 | 1.1 |
| COC(=O)[C@@]1(Cc2ccc(F)cc2)[C@H]2c3cc(C(=O)N(C)C)n(Cc4cc(F)c(F)c(F)c4)c3C[C@H]2CN1C(=O)c1ccccc1 | 0.931 | 0.9 | 1.19 | -1.91 (inactive) | 1.16 | 0.744 | -0.024 | 1.08 | -0.85 | 0.529 | 1.32 | -2.75 | -0.323 | 1.6 | 1.01 | 0.245 | 0.566 | 2.27 | 1.16 | 1.17 |
| CCCC[C@@H]1C[C@H]1[C@@H](NC(=O)c1ccco1)c1ccccc1C(F)(F)F | -0.323 | 2.11 | 1.39 | -0.255 (inactive) | 0.3 | -0.291 | -0.127 | 0.449 | -0.316 | 1.49 | 0.209 | -1.42 | -0.23 | 1.75 | 1.2 | 0.948 | 2.6 | 2.94 | 0.58 | 1.84 |
| CC(C)=CCN[C@H](CO)c1ccccc1 | 0.38 | -0.274 | -0.235 | -0.795 (inactive) | 0.795 | -0.366 | 0.149 | 0.576 | 0.749 | 1.01 | 0.318 | -1.76 | 0.422 | -0.644 | -0.881 | -0.13 | 0.0048 | -0.278 | 0.157 | 0.189 |
| O=C(c1ccccc1)N1Cc2ccccc2C[C@@]2(COC(c3ccc(OCCCO)cc3)=N2)C1=O | 1.5 | 0.298 | 0.657 | 0.372 (inactive) | 1.1 | 1.29 | 0.0545 | 0.796 | 0.146 | 0.7 | 1.4 | -1.25 | 0.252 | 1.32 | 0.566 | -0.0512 | 0.184 | -0.486 | 1.31 | 1.83 |
| COc1cc(COC(C)=O)ccc1OC(C)=O | 0.0968 | 1.85 | 0.285 | -0.309 (inactive) | 0.301 | 0.578 | 1.04 | 0.505 | 1.17 | 0.47 | 0.793 | -0.785 | 0.44 | 0.434 | -0.156 | 0.731 | -0.093 | -0.0878 | 0.299 | -0.0551 |
| CCOC(=O)C1=C[C@@H](C(C)(C)C)N(S(=O)(=O)c2ccc(C)cc2)[C@H]1c1ccc(F)cc1 | 0.592 | 0.75 | 0.4 | -0.711 (inactive) | 0.81 | 1.29 | 0.395 | 1.23 | 0.402 | 0.556 | 1.41 | -1.59 | 0.653 | 1.49 | 0.083 | 0.0668 | -0.1 | 0.509 | 0.992 | 1.15 |
| COC(=O)[C@@]1(Cc2ccc(OC)cc2)[C@H]2c3cc(C(=O)N(C)C)n(Cc4ccccn4)c3C[C@H]2CN1C(=O)c1ccccc1 | 1.04 | 1.2 | 1.36 | -1.71 (inactive) | -0.024 | -0.305 | -0.627 | -0.317 | -0.659 | -1.71 | -0.0851 | -0.741 | -0.479 | 2.86 | 1.41 | 0.0859 | 0.645 | 1.86 | 3.05 | 1.13 |
| COCCOC(=O)N1C(=O)[C@@]2(c3cc(C#CCC(C(=O)OC)C(=O)OC)ccc31)[C@H](c1ccccc1OCCO)N1[C@H](c3ccccc3)[C@H](c3ccccc3)OC(=O)[C@H]1[C@@H]2C(=O)NC[C@H](O)c1ccccc1 | 1.36 | 0.877 | 0.326 | 3.84 (inactive) | 1.05 | 1.29 | 1.17 | 1.23 | 0.66 | 0.619 | 0.948 | -2.28 | 1.44 | 0.832 | 0.277 | 0.0718 | 0.275 | 0.237 | 0.876 | 0.926 |
| COc1cc(C(O)C2C=CC3C(=O)NC(=O)C3N2Nc2ccccn2)cc(OC)c1OC (stereo not given) | 1.18 | -0.149 | 0.418 | 1.53 (inactive) | 0.12 | 0.211 | 0.635 | -0.027 | 0.336 | 0.791 | 1.04 | -0.178 | 0.0534 | -0.0338 | -0.62 | -0.128 | -0.243 | 0.416 | 0.531 | -0.0198 |
| CCCC[C@@H]1C[C@H]1[C@@H](NC(=O)C(C)(C)C)c1ccc(C(F)(F)F)cc1 | -0.0923 | 0.767 | 1.44 | -2.95 (inactive) | -1.23 | -0.266 | -1.76 | -1.63 | -1.61 | 0.328 | 0.946 | -1.71 | -1.61 | 1.18 | 1.3 | -0.203 | 0.102 | 1.52 | 0.473 | -0.0729 |
